Data: PubChem BioAssay (NCATS)
Results filed as inconclusive are left out. Activity calls are given as the source filed them. Calls follow the shape of the dose curve; as a rule, active = well fitted curve in the direction sought with a large enough effect; inconclusive = small, poorly fitted or top-dose-only effect, or another doubt; inactive = no such curve, though single readings can be large; an effect the other way counts as inactive or inconclusive.

Key:
[1] = target: Rap guanine nucleotide exchange factor 3 (Homo sapiens) (UniProt O95398); experiment: Confirmatory qHTS for antagonist of cAMP-regulated guanine nucleotide exchange factor 3 (EPAC1) (AID 1645880); also: nearly all actives have a fitted effect of over 55% in size; also: potency is read from the fitted curve at half-maximal effect
Summary of the method: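 Released BODIPY-GDP fluoresces less than Rap1-bound BODIPY-GDP; the signal is followed at 480/540 nm at 5-min intervals over 30 min, after 5 min at room temperature. Reactions contain 100 nM EPAC1, 250 nM RAP1B-BODIPY-GDP and 50 uM GDP; results are normalized to ATA and DMSO.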

[2] = target: Rap guanine nucleotide exchange factor 3 (Homo sapiens) (UniProt O95398); experiment: Confirmatory qHTS for agonist of cAMP-regulated guanine nucleotide exchange factor 3 (EPAC1) (AID 1645881); also: nearly all actives have a fitted effect of over 75% in size; also: potency is read from the fitted curve at half-maximal effect;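 as to activation: EPAC1 catalysed release of BODIPY-GDP from Rap1B seen as fluorescence loss; 100% = effect of cAMP agonist control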
[3] = target: Rap guanine nucleotide exchange factor 4 (Homo sapiens) (UniProt Q8WZA2); experiment: Confirmatory qHTS for agonist of cAMP-regulated guanine nucleotide exchange factor 4 (EPAC2) (AID 1645884);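 also: nucleotide exchange releases bodipy-GDP from Rap1 and this lowers its fluorescence; nearly all actives have a fitted effect of over 65% in size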; also: potency is read from the fitted curve at half-maximal effect; as to activation: % is scaled to controls: 0 for no effect and ±100 for the full control effect
[4] = target: Rap guanine nucleotide exchange factor 4 (Homo sapiens) (UniProt Q8WZA2); experiment: Confirmatory qHTS for antagonist of cAMP-regulated guanine nucleotide exchange factor 4 (EPAC2) (AID 1645885); also: nearly all actives have a fitted effect of over 25% in size; also: potency is read from the fitted curve at half-maximal effect; as to activity change, negative = inhibition: % is scaled to controls: 0 for no effect and ±100 for the full control effect
[5] = target: Rap guanine nucleotide exchange factor 3 (Homo sapiens) (UniProt O95398); experiment: Counterscreen qHTS for antagonist of cAMP-regulated guanine nucleotide exchange factor 3 (EPAC1) (AID 1645888); also: % of control where 0% means no effect
Summary of the method: (§1)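 Rap1B–BODIPY-GDP (250 nM) with 50 uM GDP; compounds pin-transferred to 9.74 nM–152 uM final (activator) or from 7.32 nM upwards (inhibitor). Fluorescence Ex/Em 480/540 nm read at 5 and 30 min, then after adding cAMP or buffer, at room temperature.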

[6] = target: Rap guanine nucleotide exchange factor 3 (Homo sapiens) (UniProt O95398); experiment: Counterscreen qHTS for agonist of cAMP-regulated guanine nucleotide exchange factor 3 (EPAC1) (AID 1645889); also: nearly all actives have a fitted effect of over 40% in size; also: potency is read from the fitted curve at half-maximal effect; as to activation: % of control where 0% means no effect
Summary of the method: as §1

Chain of Rap guanine nucleotide exchange factor 3 (Homo sapiens) (O95398 whole entry, looked up): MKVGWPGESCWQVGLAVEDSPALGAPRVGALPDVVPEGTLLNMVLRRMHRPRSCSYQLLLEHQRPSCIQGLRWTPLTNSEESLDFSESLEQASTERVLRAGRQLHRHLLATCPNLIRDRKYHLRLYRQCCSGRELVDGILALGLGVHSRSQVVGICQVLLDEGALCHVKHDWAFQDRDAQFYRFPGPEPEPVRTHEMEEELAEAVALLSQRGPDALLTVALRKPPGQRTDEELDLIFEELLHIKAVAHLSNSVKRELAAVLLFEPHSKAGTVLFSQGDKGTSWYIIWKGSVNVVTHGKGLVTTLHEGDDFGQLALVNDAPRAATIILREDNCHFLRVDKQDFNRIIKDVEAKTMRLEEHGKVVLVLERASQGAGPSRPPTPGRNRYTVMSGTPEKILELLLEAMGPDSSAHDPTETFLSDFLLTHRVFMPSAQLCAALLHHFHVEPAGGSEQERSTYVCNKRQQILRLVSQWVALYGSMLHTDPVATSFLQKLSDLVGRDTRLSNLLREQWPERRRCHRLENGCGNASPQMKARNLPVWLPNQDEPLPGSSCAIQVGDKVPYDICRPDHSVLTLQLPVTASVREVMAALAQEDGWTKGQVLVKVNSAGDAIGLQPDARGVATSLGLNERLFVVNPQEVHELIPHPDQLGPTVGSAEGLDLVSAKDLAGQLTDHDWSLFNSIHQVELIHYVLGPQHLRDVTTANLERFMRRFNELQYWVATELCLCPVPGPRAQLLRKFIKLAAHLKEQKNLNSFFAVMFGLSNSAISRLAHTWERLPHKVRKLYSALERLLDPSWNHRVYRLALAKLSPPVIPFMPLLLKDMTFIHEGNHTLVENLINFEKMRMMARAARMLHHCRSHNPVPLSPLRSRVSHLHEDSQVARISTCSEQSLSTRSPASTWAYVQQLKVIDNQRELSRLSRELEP
Chain of Rap guanine nucleotide exchange factor 4 (Homo sapiens) (Q8WZA2 whole entry, looked up): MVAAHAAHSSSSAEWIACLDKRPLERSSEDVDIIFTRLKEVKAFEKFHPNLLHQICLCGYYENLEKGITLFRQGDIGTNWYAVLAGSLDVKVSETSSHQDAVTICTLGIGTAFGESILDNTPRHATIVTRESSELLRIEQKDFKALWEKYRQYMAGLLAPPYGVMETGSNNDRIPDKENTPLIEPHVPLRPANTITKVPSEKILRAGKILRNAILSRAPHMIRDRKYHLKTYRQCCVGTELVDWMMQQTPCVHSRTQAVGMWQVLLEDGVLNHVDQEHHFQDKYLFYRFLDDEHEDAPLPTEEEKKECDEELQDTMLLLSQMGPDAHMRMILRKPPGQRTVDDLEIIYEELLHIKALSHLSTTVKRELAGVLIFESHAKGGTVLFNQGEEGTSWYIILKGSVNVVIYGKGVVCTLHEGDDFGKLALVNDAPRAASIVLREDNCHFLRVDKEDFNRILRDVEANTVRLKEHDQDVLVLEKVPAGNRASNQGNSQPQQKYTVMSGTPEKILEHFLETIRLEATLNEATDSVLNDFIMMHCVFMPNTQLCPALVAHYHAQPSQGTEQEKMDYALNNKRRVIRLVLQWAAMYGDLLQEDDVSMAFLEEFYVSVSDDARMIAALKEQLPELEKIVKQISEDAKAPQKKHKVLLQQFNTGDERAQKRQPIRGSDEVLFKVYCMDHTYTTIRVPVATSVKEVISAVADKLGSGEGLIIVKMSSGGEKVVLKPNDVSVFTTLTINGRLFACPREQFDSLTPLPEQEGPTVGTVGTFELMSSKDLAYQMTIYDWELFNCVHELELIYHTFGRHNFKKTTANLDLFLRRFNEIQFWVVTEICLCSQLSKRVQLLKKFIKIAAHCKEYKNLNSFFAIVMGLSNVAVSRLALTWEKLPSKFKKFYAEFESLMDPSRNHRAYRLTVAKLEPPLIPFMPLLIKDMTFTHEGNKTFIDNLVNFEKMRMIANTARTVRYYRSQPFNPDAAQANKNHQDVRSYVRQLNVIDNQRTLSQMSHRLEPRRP

Cc1ccc2nc(NC(=O)CSc3ncnc4c3oc3ccccc34)sc2c1
inactive: Potency [1] | Potency [2] | Potency [3] | Potency [4] | Potency [5] | Potency [6]

Cc1ccc2nc(-c3ccccc3)c(Cc3ccccc3C(F)(F)F)n2c1
inactive: Potency [1] | Potency [2] | Potency [3] | Potency [4] | Potency [5] | Potency [6]

COc1ccc(N(C)C(=O)c2oc(=O)c3ccccc3c2-c2ccc(C)cc2)c(OC)c1
inactive: Potency [1] | Potency [2] | Potency [3] | Potency [4] | Potency [5] | Potency [6]

COc1ccccc1/C=C1\SC(=S)N(NS(=O)(=O)c2ccc(C)cc2)C1=O
inactive: Potency [2] | activation [3] 1.14% [at 17.1 µM, percent relative to cAMP agonist control] | Potency [4] | activity change, negative = inhibition [5] 2.6% [at 30.8 µM] | activation [6] -16.6% [at 30.8 µM]
active: Potency [1] 12.6 µM

CC[n+]1c(/C=C/C=C/N(C(C)=O)c2ccccc2)sc2cc(OC)ccc21
inactive: Potency [1] | Potency [4] | Potency [5]
active: Potency [2] 100 µM | Potency [3] 112 µM | Potency [6] 50.1 µM

Cc1nc(-c2cccc(NC(=O)Cc3ccccc3)c2)cs1
inactive: Potency [1] | Potency [2] | activation [3] 1.14% [at 17.1 µM, percent relative to cAMP agonist control] | Potency [4] | activity change, negative = inhibition [5] -17.6% [at 30.8 µM] | activation [6] 2.08% [at 30.8 µM]

COC(=O)c1cc2occc2n1Cc1ccc(F)cc1Cl
inactive: Potency [1] | Potency [2] | Potency [3] | Potency [4] | Potency [5] | Potency [6]

CSc1ccccc1NC(=O)COc1ccccc1C
inactive: Potency [1] | Potency [2] | activation [3] 11.3% [at 17.1 µM, percent relative to cAMP agonist control] | Potency [4] | activity change, negative = inhibition [5] -1.84% [at 30.8 µM] | activation [6] 4.86% [at 30.8 µM]

CC1CCC2=NN(C(=O)c3ccco3)C(O)(C(F)(F)F)C2C1 (centres undefined)
inactive: Potency [1] | Potency [2] | activation [3] 4.2% [at 17.1 µM, percent relative to cAMP agonist control] | Potency [4] | activity change, negative = inhibition [5] -9.1% [at 30.8 µM] | activation [6] -2.19% [at 30.8 µM]

O=C(C[n+]1cc(Br)cc2ccccc21)c1ccc(F)cc1
inactive: Potency [1] | Potency [2] | activation [3] 1.58% [at 17.1 µM, percent relative to cAMP agonist control] | Potency [4] | activity change, negative = inhibition [5] 9.18% [at 30.8 µM] | activation [6] 21% [at 30.8 µM]

Cc1nn(CCc2nn[nH]n2)c2nc(-c3ccc(C4CCCCC4)cc3)cc(C(F)(F)F)c12
inactive: Potency [2] | Potency [3] | Potency [4] | Potency [5] | Potency [6]
active: Potency [1] 21.3 µM

O=C(O)C(c1ccccc1)N1C(=O)/C(=C\c2ccc(-c3ccccc3Cl)o2)SC1=S (centres undefined)
inactive: Potency [1] | Potency [2] | Potency [3] | Potency [4] | Potency [5] | Potency [6]

Oc1ccc(NCc2ccccc2OCc2ccccc2)cc1
inactive: Potency [1] | Potency [2] | Potency [3] | Potency [4] | Potency [5] | activation [6] 20.2% [at 30.8 µM]

COc1ccccc1/C=C/C=C1\Oc2c(ccc(O)c2CN2CCN(CCO)CC2)C1=O
active: Potency [2] 100 µM | Potency [3] 100 µM | Potency [4] 84.9 µM | Potency [6] 39.8 µM
inactive: Potency [1] | Potency [5]

Cc1cc(C)c(C(=O)c2cccs2)c(C)c1
inactive: Potency [1] | Potency [2] | Potency [3] | Potency [4] | Potency [5] | Potency [6]

CC(=O)Oc1c(Sc2ccccc2[N+](=O)[O-])c(C)nn1C(C)(C)C
active: Potency [1] 42.6 µM
inactive: Potency [2] | Potency [3] | Potency [4] | Potency [5] | Potency [6]

C=CC[C@@H](CC(=O)NCCO)C(=O)N[C@@H](C)COC(=O)[C@H](CC=C)CC(=O)OC(C)(C)C
inactive: Potency [1] | Potency [2] | activation [3] -2.5% [at 17.1 µM, percent relative to cAMP agonist control] | Potency [4] | activity change, negative = inhibition [5] 2.15% [at 30.8 µM] | activation [6] -7.04% [at 30.8 µM]

CN(C)c1ccc(/C=C/C(=O)c2ccc3c(c2)OCO3)cc1
inactive: Potency [1] | Potency [5]
active: Potency [2] 112 µM | Potency [3] 112 µM | Potency [4] 37.9 µM | Potency [6] 79.4 µM

COc1ccccc1CNC(=O)CCCn1nc(C)c2c(C)n(-c3ccc(C)cc3)nc2c1=O
inactive: Potency [1] | Potency [2] | Potency [3] | outcome [4] inactive [at 12.7 µM] | Potency [5] | Potency [6]

Cc1ccc2[nH]cc(C(c3ccccc3)c3cccs3)c2c1 (centres undefined)
inactive: Potency [1] | Potency [2] | Potency [3] | outcome [4] inactive [at 12.7 µM] | Potency [5] | Potency [6]

Cc1ccc(S(=O)(=O)N2[C@@H](c3ccc(Cl)c(Cl)c3)C(C(=O)O)=C[C@H]2CC2CCCC2)cc1
inactive: Potency [2] | activation [3] 11.3% [at 17.1 µM, percent relative to cAMP agonist control] | Potency [4] | activity change, negative = inhibition [5] -8.49% [at 30.8 µM] | activation [6] 18.3% [at 30.8 µM]
active: Potency [1] 44.7 µM

O=C1c2ccccc2S(=O)(=O)c2cc(N3CCC4(CC3)OCCO4)ccc21
inactive: Potency [1] | Potency [2] | Potency [3] | Potency [5]
active: Potency [4] 84.9 µM | Potency [6] 14.1 µM

COc1ccc(C(C)=NNc2ccc([N+](=O)[O-])cc2S(=O)(=O)Nc2ccccc2C(=O)O)c(OC)c1
inactive: Potency [2] | Potency [3] | Potency [5] | Potency [6]
active: Potency [1] 37.9 µM | Potency [4] 75.7 µM

COc1ccc(C=NNc2ccc([N+](=O)[O-])cc2S(=O)(=O)Nc2ccccc2C(=O)O)cc1OC
active: Potency [1] 25.1 µM
inactive: Potency [2] | activation [3] -2.2% [at 17.1 µM, percent relative to cAMP agonist control] | Potency [4] | activity change, negative = inhibition [5] -11.2% [at 30.8 µM] | activation [6] 21.9% [at 30.8 µM]

O=C(Nc1nncs1)c1ccccc1NS(=O)(=O)c1cccs1
inactive: Potency [1] | Potency [2] | Potency [3] | Potency [4] | Potency [5] | Potency [6]

CC(C)CC1C(=O)N(Cc2cn(CCC3OCCCO3)nn2)CCS(=O)(=O)N1Cc1ccc(-c2ccccc2)cc1 (centres undefined)
inactive: Potency [1] | Potency [2] | Potency [3] | Potency [4] | Potency [5] | Potency [6]

CC(C)(C)[C@H](N)C(=O)N[C@H]1CCC2C3CC=C4C[C@@H](O)CC[C@]4(C)C3CC[C@@]21C (some centres undefined)
inactive: Potency [1] | Potency [2] | activation [3] 3.5% [at 17.1 µM, percent relative to cAMP agonist control] | Potency [4] | activity change, negative = inhibition [5] -9.07% [at 30.8 µM] | activation [6] 31.4% [at 30.8 µM]

O=C(Cc1ccccc1)NCC(=O)N1CCC1
inactive: Potency [1] | Potency [2] | Potency [3] | Potency [4] | Potency [5] | Potency [6]

CCOC(=O)c1ccc(-c2ccc(/C=C(\C#N)C(=O)Nc3c(C)cccc3Cl)o2)cc1
inactive: Potency [2] | Potency [3] | Potency [4] | Potency [5] | Potency [6]
active: Potency [1] 75.7 µM

CC(C)CS(=O)(=O)C1=NN2C(=N)/C(=C\c3ccc(OC(=O)c4ccco4)cc3)C(=O)N=C2S1
active: Potency [1] 37.9 µM
inactive: Potency [2] | Potency [3] | Potency [4] | Potency [5] | Potency [6]

COc1cccc(C2c3[nH]c4ccccc4c3CCN2Cc2ncc[nH]2)c1 (centres undefined)
inactive: Potency [1] | Potency [2] | activation [3] 1.64% [at 17.1 µM, percent relative to cAMP agonist control] | Potency [4] | activity change, negative = inhibition [5] -8.75% [at 30.8 µM] | activation [6] 15.1% [at 30.8 µM]

CN1/C(=C\C=C2/SC(=S)NC2=O)C(C)(C)c2ccccc21
active: Potency [2] 79.4 µM | Potency [3] 79.4 µM | Potency [4] 7.57 µM | Potency [6] 70.8 µM
inactive: Potency [1] | Potency [5]

CCCc1cc(=O)oc2c3c(cc(OCC(=O)NCc4ccccn4)c12)OC(C)(C)CC3
inactive: Potency [1] | Potency [2] | Potency [3] | Potency [4] | Potency [5] | Potency [6]

Cn1c(=O)c2nc3ccc(NC(=O)C(F)(F)F)cc3nc2n(C)c1=O
active: Potency [1] 84.9 µM
inactive: Potency [2] | Potency [3] | Potency [4] | Potency [5] | Potency [6]

CCC(C)Sc1c(C(C)C)cnc2c1c(=O)n(C)c(=O)n2C (centres undefined)
inactive: Potency [1] | Potency [2] | Potency [3] | Potency [4] | Potency [5] | Potency [6]

COc1cnc(-c2ccccn2)nc1Oc1c(C)cccc1C
inactive: Potency [1] | Potency [2] | Potency [3] | Potency [4] | Potency [5] | Potency [6]

CSCCC(NC(=O)c1ccc(Cl)cc1)C(=O)OCC(=O)NCc1ccco1 (centres undefined)
inactive: Potency [1] | Potency [2] | activation [3] 0.694% [at 17.1 µM, percent relative to cAMP agonist control] | Potency [4] | activity change, negative = inhibition [5] -13% [at 30.8 µM] | activation [6] -1.33% [at 30.8 µM]

COc1ccc(/C=C/C(=O)NC2CCS(=O)(=O)C2)cc1 (centres undefined)
inactive: Potency [1] | Potency [2] | Potency [3] | Potency [4] | Potency [5] | Potency [6]

Cc1ccc(-c2csc(NS(=O)(=O)c3cccc(F)c3)n2)o1
inactive: Potency [2] | activation [3] -0.922% [at 17.1 µM, percent relative to cAMP agonist control] | Potency [4] | activity change, negative = inhibition [5] -6.02% [at 30.8 µM] | activation [6] 14.9% [at 30.8 µM]
active: Potency [1] 14.1 µM

O=CN(CCN(C=O)CN1CCCCC1)CN1CCCCC1
inactive: Potency [1] | Potency [2] | Potency [3] | Potency [4] | Potency [5] | Potency [6]

Cc1cn([C@H]2C[C@H](O)[C@@H](CCC(=O)NCc3ccc4c(c3)OCO4)O2)c(=O)[nH]c1=O
inactive: Potency [1] | Potency [2] | Potency [3] | Potency [4] | Potency [5] | Potency [6]

CC1CCCCN1C(=O)COC(=O)c1cc([N+](=O)[O-])ccc1N1CCOCC1 (centres undefined)
inactive: Potency [1] | Potency [2] | Potency [3] | Potency [4] | Potency [5] | Potency [6]

CC1CCCN(CC(=O)Nc2cc(Cl)ccc2Oc2ccccc2)C1 (centres undefined)
inactive: Potency [1] | Potency [2] | Potency [3] | Potency [4] | Potency [5] | Potency [6]

O=C(N/N=C/c1cc(Br)c(O)c(Br)c1)c1cc2c(ccc3ccccc32)o1
active: Potency [1] 39.8 µM
inactive: Potency [2] | activation [3] -5.24% [at 17.1 µM, percent relative to cAMP agonist control] | Potency [4] | activity change, negative = inhibition [5] -6.71% [at 30.8 µM] | activation [6] 1.28% [at 30.8 µM]
